The source of these data is PubChem BioAssay (NCATS).

The target in assay [1] is Mitogen-activated protein kinase 10 (Mus musculus) (UniProt Q61831). As to the kind of experiment: JNK3 AlphaScreen Assay (AID 530; active = well fitted curve in either direction with a large enough effect, not every such curve was filed as active;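 note: kinase came from lysate of stimulated human HepG2 cells; signal reports phosphorylation of biotinylated GST-cJun 1-79 at Ser73 with 10 µM ATP; series mostly up to about 57 µM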). The procedure, abridged:
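HepG2 lysate (IL-1b/TNFa pre-activated) + biotin-GST-cJun 1-79 + anti-pSer73 cJun; cpd titration, 15 min RT; ATP 10 uM start; Tris pH 7.6, MgCl2, DTT, vanadate; beads in EDTA buffer; AlphaScreen.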
(In general: In Alpha technology, singlet oxygen from a donor bead excites a nearby acceptor bead.)

The target of assay [2] is Cytochrome P450 3A4 (Homo sapiens) (UniProt P08684). As to the kind of experiment: qHTS Assay for Inhibitors and Substrates of Cytochrome P450 3A4 (AID 884). Note: potency is the fitted concentration of half-maximal effect; nearly all actives have a fitted effect of over 50% in size. The method, boiled down: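 Luminescent readout of luciferin produced by CYP3A4 (20 nM) dealkylation of Luciferin-PPXE, 25 uM (its KM). NADPH-driven reaction ran 60 min at RT after 10 min compound preincubation; data scaled to 57 uM ketoconazole as 100% inhibition.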

The target is the same in assay [3]. Put plainly: qHTS Assay for Activators of Cytochrome P450 3A4 (AID 885). Note: nearly all actives have a fitted effect of over 65% in size. The method, boiled down: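 CYP3A4 activity: Luciferin-PPXE O-dealkylation, 25uM substrate, 200mM KPO4, RT throughout. Read-out is luciferase luminescence; higher values reflect activation.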
Background: In qHTS, concentration-response curves come from the screen itself.

Records with an inconclusive call do not appear. Entries that show only a call come without a potency. Active and inactive are the calls of the source. Unless noted, calls come from the whole dose curve; as a rule, active = well fitted curve in the direction sought with a large enough effect; inconclusive = small, poorly fitted or top-dose-only effect, or another doubt; inactive = no such curve, though single readings can be large; an effect the other way counts as inactive or inconclusive.

Chain of Cytochrome P450 3A4 (Homo sapiens) (P08684 whole entry, looked up): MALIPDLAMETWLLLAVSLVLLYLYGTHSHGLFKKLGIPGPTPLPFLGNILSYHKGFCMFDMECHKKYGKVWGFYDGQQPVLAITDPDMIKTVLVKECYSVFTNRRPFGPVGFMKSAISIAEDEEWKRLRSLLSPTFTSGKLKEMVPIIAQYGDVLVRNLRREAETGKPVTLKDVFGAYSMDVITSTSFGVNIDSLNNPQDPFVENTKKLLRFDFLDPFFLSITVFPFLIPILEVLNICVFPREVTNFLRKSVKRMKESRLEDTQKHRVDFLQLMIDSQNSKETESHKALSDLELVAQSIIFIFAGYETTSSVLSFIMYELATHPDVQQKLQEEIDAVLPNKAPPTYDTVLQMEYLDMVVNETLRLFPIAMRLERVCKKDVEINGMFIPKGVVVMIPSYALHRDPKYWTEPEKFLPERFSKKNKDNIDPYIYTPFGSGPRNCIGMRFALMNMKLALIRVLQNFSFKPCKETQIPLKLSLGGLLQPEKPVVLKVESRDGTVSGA

Regarding `CC(C)(C)[Si](OCC[C@@H]1C[C@@]1(C)[C@@H](NP(=O)(c1ccccc1)c1ccccc1)c1ccccc1)(c1ccccc1)c1ccccc1`, in assay [1], the molecule was called inactive. In assay [2], the Potency is 12.6 µM (active). For the same molecule, the Potency result in assay [3] is “inactive”.

With `CC1=C(C(=O)OCc2ccccc2)C(c2ccccc2-c2ccccc2)NC(=O)N1CCCCCC(=O)O` (centres undefined), in assay [1], the molecule was called inactive. Further, in assay [2], the Potency is 10 µM (active). Besides, the Potency entry in assay [3] was “inactive”.

Turning to `COC(=O)CNC(=O)[C@@]1(C)C=C[C@@H](Cc2ccccc2)N1C(=O)OC`, the call in assay [1] was inactive. Moreover, the Potency in assay [2] was 12.6 µM (active). Moreover, the Potency entry in assay [3] was “inactive”.

As to `CC(=O)N1CC=CC1(CC(C)C)C(=O)NCc1ccc(C)o1` (centres undefined), in assay [1], the result was inactive. The Potency result in assay [3] was “inactive”.

With `COCCNC(=O)[C@@]1(Cc2ccccc2)C=C[C@@H](C)N1C(C)=O`, the result in assay [1] was inactive. In assay [3], the Potency entry is “inactive”.

As to `COC(=O)CNC(=O)C1(CC(C)C)C=CCN1C(C)=O` (centres undefined), the molecule was called inactive in assay [1]. Besides, the Potency entry in assay [3] is “inactive”.

For the molecule `CNC(=O)C1(C)C=CC2(CCCCC2)N1C(=O)OC` (centres undefined), in assay [1], the molecule was called inactive. For the same molecule, the Potency entry in assay [3] was “inactive”.

In the case of `COC(=O)c1ccc(C(NC(=O)OCc2ccccc2)/C(=C/[C@@H](C)C(=O)NCc2cc(F)cc(F)c2)c2cccnc2)cc1` (some centres undefined), the result in assay [1] was inactive. Further, the Potency in assay [2] is 1.58 µM (active). Also, the Potency entry in assay [3] was “inactive”.

As to `CNC(=O)C1(C)C=CC2(CCCCC2)N1C(C)=O` (centres undefined), the molecule was classed as inactive in assay [1]. The Potency result in assay [3] is “inactive”.

Turning to `COC(=O)CNC(=O)C1(C)C=CC2(CCCCC2)N1C(C)=O` (centres undefined), the outcome in assay [1] was inactive. The Potency entry in assay [3] was “inactive”.

In the case of `COC(=O)c1ccc(C(NC(=O)OCc2ccccc2)/C(=C/[C@@H](C)C(=O)NCc2ccc(OC)c(O)c2)c2cccnc2)cc1` (some centres undefined), in assay [1], the molecule was classed as inactive. The Potency in assay [2] is 2.51 µM (active). Also, the Potency result in assay [3] was “inactive”.

As to `COC(=O)N1CC=CC1(C)C(=O)NCc1ccc(C)o1` (centres undefined), in assay [1], the molecule was called inactive. Further, the Potency result in assay [3] was “inactive”.
